HT1080 IDH1KD tx – qHTS for induction of synthetic lethality in tumor cells producing 2HG: qHTS for the HT-1080-IDH1KD cell line. hit rate 2% among 360,000. AID 686971, 2013. HT-1080 IDH1 knockdown viability, ATP luminescence, 48 h. Potency, µM (highest dose often 46.1 µM), inactives show at the highest dose activity, negative = toxicity, most hits filed as cytotoxic;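 also: potency is read from the fitted curve at half-maximal effect; 0% = DMSO wells and -100% = cell-free medium wells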
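IDH1KD HT-1080 cells, 750/well, RPMI + 5% FBS; compound pinned after 2 h settling; 48 h, 37 °C; CellTiter-Glo luminescence; % activity normalised to DMSO and no-cell wells; curves fitted, classed by r2 and efficacy.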
IL1B secr inh – qHTS for Inhibitors of Inflammasome Signaling: IL-1-beta AlphaLISA Primary Screen | activity change, % at 57.5 µM | hit rate 4.7% among 360,000 | AID 743279, 2014 | THP-1 LPS/ATP IL-1B secretion, AlphaLISA, 16 h; stronger effect = lower value; in the data active = activity change below about -50%; inconclusive = mostly about -30% to -49%
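Secreted IL-1B measured by AlphaLISA bead assay after 16 h compound exposure of THP-1 cells; compounds (final up to 57.5 uM) added 1 h before LPS (250 ng/mL) and ATP (1.25 mM) stimulation; lower signal means less secretion.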
HT1080-NT tox – qHTS for induction of synthetic lethality in tumor cells producing 2HG: qHTS for the HT-1080-NT fibrosarcoma cell line; HT-1080-NT fibrosarcoma viability, CellTiter-Glo ATP luminescence, 48 h; AID 686970, 2013; hit rate 1.6% among 360,000; Potency, µM (series often up to 46.1 µM), without a hit: at the highest dose activity, negative = less viability, hits mostly cytotoxic;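 also: NT is the 2HG producing partner of a matched IDH1 knockdown line; potency is read from the fitted curve at half-maximal effect; 0% = DMSO-treated cells and -100% = media-only wells without cells; nearly all actives have a fitted effect of over 55% in size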
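A 48-hour cytotoxicity screen used HT-1080-NT cells plated 2 hours before compound delivery. ATP-based CellTiter-Glo luminescence measured viability, normalized to DMSO and no-cell controls.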
12-LOX inh – Primary qHTS assay for inhibitors of human arachidonate 12S-lipoxygenase (ALOX12): Round 2 | Polyunsaturated fatty acid lipoxygenase ALOX12 (Homo sapiens), P18054 | purified 12hLO, xylenol orange hydroperoxide absorbance | Potency, µM (top dose mostly 108 µM), inactives show at the top dose activity change, negative = inhibition, hits mostly inhibitors | hit rate 1.1% among 580,000 | AID 1671190, 2021; also: potency is read from the fitted curve at half-maximal effect
Target sequence (P18054 whole entry, looked up): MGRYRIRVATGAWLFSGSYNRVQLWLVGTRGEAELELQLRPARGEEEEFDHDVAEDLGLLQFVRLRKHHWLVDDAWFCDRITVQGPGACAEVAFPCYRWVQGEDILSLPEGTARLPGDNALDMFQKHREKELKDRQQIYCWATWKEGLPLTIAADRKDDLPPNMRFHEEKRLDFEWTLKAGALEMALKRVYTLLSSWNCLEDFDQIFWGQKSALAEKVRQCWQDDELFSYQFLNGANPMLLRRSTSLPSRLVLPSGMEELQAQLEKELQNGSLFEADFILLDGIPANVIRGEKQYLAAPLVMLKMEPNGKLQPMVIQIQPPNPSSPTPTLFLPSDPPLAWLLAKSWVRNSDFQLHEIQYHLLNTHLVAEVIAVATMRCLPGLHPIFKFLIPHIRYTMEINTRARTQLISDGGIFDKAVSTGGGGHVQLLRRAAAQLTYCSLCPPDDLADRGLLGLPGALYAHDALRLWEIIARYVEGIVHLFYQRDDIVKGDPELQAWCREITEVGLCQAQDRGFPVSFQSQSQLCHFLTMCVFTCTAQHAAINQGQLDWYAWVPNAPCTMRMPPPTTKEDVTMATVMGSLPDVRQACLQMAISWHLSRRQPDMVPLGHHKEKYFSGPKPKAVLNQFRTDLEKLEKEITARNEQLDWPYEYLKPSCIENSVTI
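Purified human 12hLO (150 nM final) in 25 mM Hepes, 0.01% Triton X-100, pH 7.0 was preincubated 15 min at room temperature with compound. Then 40 uM arachidonic acid was added, 30 min. Hydroperoxide was read by Fe-XO absorbance ratio 573/405 nm.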
TDP1 cell CPT – qHTS for Inhibitors of human tyrosyl-DNA phosphodiesterase 1 (TDP1): qHTS in cells in presence of CPT; chicken DT40 Tdp1-/-;hTDP1 cells + 20 nM CPT, ATP luminescence, 48 h; hit rate 12% among 420,000; AID 686979, 2013; Potency, µM (top dose mostly 46.2 µM), without a hit: at the highest dose activity change, negative = growth inhibition, usual class: inhibitors; also: potency is read from the fitted curve at half-maximal effect; nearly all actives have a fitted effect of over 55% in size
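Chicken DT40 Tdp1-/- cells complemented with human TDP1, 400 cells/well, exposed to compounds plus 20 nM camptothecin for at least 48 h at 37 C; viability read as ATP content by CellTiter-Glo luminescence.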
DT40 TDP1 no CPT – qHTS for Inhibitors of human tyrosyl-DNA phosphodiesterase 1 (TDP1): qHTS in cells in absence of CPT; DT40 Tdp1-/- hTDP1 cells, no CPT, ATP luminescence, 48 h; Potency, µM (highest dose often 46.2 µM), without a hit: at the top dose activity change, negative = growth inhibition, hits mostly inhibitors; hit rate 15% among 420,000; also: potency is read from the fitted curve at half-maximal effect; nearly all actives have a fitted effect of over 55% in size
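No-CPT arm: Tdp1-/-;hTDP1 DT40 cells (400/well) plus compounds, incubated ≥48 hr at 37 °C. Readout CellTiter-Glo luminescence.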
* marks the source's active call; other numbers are inactive results; ? = inconclusive; . = no result shown; ! = not confirmed by another sample; [ ] = remark or other dose. Many of the other results were omitted from the sample, so hits are more common in it than they were. Unless noted, calls follow the shape of the dose curve; as a rule, active = well fitted curve in the direction sought with a large enough effect; inconclusive = small, poorly fitted or top-dose-only effect, or another doubt; inactive = no such curve, though single readings can be large; an effect the other way counts as inactive or inconclusive. Unless noted, % is scaled to controls: 0 for no effect and ±100 for the full control effect.

SMILES	HT1080 IDH1KD tx	IL1B secr inh	HT1080-NT tox	12-LOX inh	TDP1 cell CPT	DT40 TDP1 no CPT
CCN(CC)CCNC(=O)c1cc2c(=O)n(CC)c3ccccc3c2s1	-15%	-56*	-20%	-5%	?	18µM*
COc1cccc(CNc2nc3cc(-c4ccccc4C)sc3c(=O)n2C)c1	?	-8	?	-12%	21µM*	23µM*
Clc1cccc(Cl)c1COn1nnc2ccccc21	?	17	?	6%	?	?
COc1cc(-c2ccc(NC(=O)CN3CCC(C)CC3)c(OC)c2)ccc1NC(=O)CN1CCC(C)CC1	-30%	-1	-28%	1%	23µM*	18µM*
O=C(C#Cc1ccccc1)c1ccccc1	18µM*	-108*	?	-12%	0.73µM*	0.58µM*
CCOc1ccccc1CNC(=O)c1sc2ncccc2c1-n1cccc1	.	.	.	-17%	15µM*	16µM*
Cc1ccc(C(=O)N/N=C/c2ccc(-c3ccccc3[N+](=O)[O-])o2)cn1	-8%	9	-13%	2%	21µM*	?
O=C(CSc1nc2ccccc2c2nc3ccccc3n12)NCc1ccco1	-21%	-4	-22%	?	26µM*	23µM*
COCCN1CCn2c(nc3cc(NC(=O)NC4CCCCC4)ccc32)C1	9%	-24	-3%	83%	?	16µM*
CCOC(=O)c1cn(C)nc1S(=O)(=O)N1CCOCC1	.	.	.	11µM*	.	.
CCOC(=O)c1sc(NC(=O)c2ccc3nc[nH]c3c2)nc1C	?	-9	1%	10%	?	8.2µM*
Cc1nc(N2CCC(NC(=O)Cc3ccc(F)cc3)CC2)cc(C(F)(F)F)n1	.	.	.	11%	.	.
O=C(C1CCCCC1)N1CCC2CC1c1cc(Cl)ccc12 (stereo not given)	9%	7	8%	-15%	?	?
COc1ccc(-c2c(C)nn3c(NC4CCCC4)cc(C)nc23)cc1OC	-12%	-4	-3%	8%	?	?
CC(C)c1ccc(-n2nnnc2C2(Nc3ccccc3)CCCCC2)cc1	.	.	.	-54%	.	.
COc1ccc(N(C(=O)c2cccnc2)S(=O)(=O)c2ccc3c4c(cccc24)C(=O)N3C)cc1	?	-28	?	3%	?	?
CCOC(=O)C1(Cc2ccccc2Cl)CCN(C(=O)c2cnccn2)CC1	2%	0	12%	-8%	-16%	?
O=C(C1CCCC1)N1CCN(c2nc3ncccc3o2)CC1	.	.	.	19%[176 µM]	.	.
CCOC(=O)C1C(=O)NC(c2ccccc2)=NC1c1ccc(F)cc1 (stereo not given)	12%	29	20%	21%	12%	3%
CCCCCCNC(=O)N[C@@H](C(=O)NCCC[C@H]1CN2C(=NC[C@@H]2Cc2ccccc2)N1CCc1cccc(OC)c1)C(C)C	-2%	-91*	0%	.	4.1µM*	4.6µM*
O=C(CCc1c[nH]c2ccccc12)NC(Cc1ccccc1)C(=O)O (stereo not given)	9%	-2	23%	1%	-2%	15%
CCCCNC(=O)C(CC)(ONc1ccccc1C(F)(F)F)c1ccccc1 (stereo not given)	0%	?	-9%	-22%	?	?
CCOC(=O)c1cc(CC)sc1NC(=O)c1ccc(N2CCOCC2)c([N+](=O)[O-])c1	5%	?	0%[9.24 µM]	1%	0%	-14%
Cc1ccc(S(=O)(=O)CCc2nnc(N)s2)cc1	-3%	-4	-3%	0%	-5%	-19%
CC(=O)c1c(C)oc2ccc(NS(=O)(=O)c3ccc(C(C)C)cc3)cc12	.	.	.	-13%	5.8µM*	5.8µM*
SMILES	HT1080 IDH1KD tx	IL1B secr inh	HT1080-NT tox	12-LOX inh	TDP1 cell CPT	DT40 TDP1 no CPT
CCC1CCCCN1C(=O)CS(=O)(=O)Cc1coc(-c2cccc(F)c2)n1 (stereo not given)	.	.	.	-28%	.	.
CCCC(=O)N1CCCN(C(C)C(=O)Nc2ccc(C)c(F)c2)CC1 (stereo not given)	.	.	.	17%	.	.
Cc1ccc(SCc2nc(-c3ccc(C(=O)NCCCN4CCOCC4)cc3)oc2C)cc1	.	.	.	-1%	.	.
CCn1nnc(NC(=O)c2cccc(-c3cc4ccccc4oc3=O)c2)n1	-1%	-4	-1%	?	-13%	?
Cc1cccc2c(C(=O)O)cc(-c3ccccn3)nc12	.	.	.	24%	.	.
Cc1ccccc1CNC(=O)c1cccc(CS(C)=O)c1 (stereo not given)	.	.	.	47%	.	.
Cc1cccc(N2CCN(C(=O)c3ccccc3SCC(=O)N3CCCC3)CC2)c1C	-5%	0	-4%	118%	9.2µM*	13µM*
CC(=O)Oc1ccc(C2=Cc3ccc(OC(C)=O)cc3OC2C)cc1 (stereo not given)	16µM*	9	?	-11%	18µM*	12µM*
CS(=O)(=O)c1ccccc1NC(=O)COc1ccccc1C(=O)Nc1ccccc1	11%	.	8%	?	11µM*	11µM*
CCCCCCCCNCCS(=O)(=O)NC1CCCCC1	-15%	-70*	-13%	?	?	?
CCCCN(CCCC)S(=O)(=O)c1ccc(NC(=O)c2cccs2)cc1	?	-85*	?	13%	26µM*	21µM*
Cc1ccc(NC(=S)NC2CCN(Cc3ccccc3)CC2)cc1C	-6%	-20	-21%	?	?	26µM*

Bioassay records: PubChem BioAssay, National Center for Advancing Translational Sciences (NCATS)
